Assay results from ChEMBL document CHEMBL1961873, “Compounds: GSK PKIS; Assays: Nanosyn kinase panel” (2012).

Assays:
[1] = target: T1, 3-phosphoinositide-dependent protein kinase 1 (Homo sapiens) (UniProt O15530); settings: at 0.1 µM;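 note: values are mean inhibition of PDK1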
T1 sequence (whole entry): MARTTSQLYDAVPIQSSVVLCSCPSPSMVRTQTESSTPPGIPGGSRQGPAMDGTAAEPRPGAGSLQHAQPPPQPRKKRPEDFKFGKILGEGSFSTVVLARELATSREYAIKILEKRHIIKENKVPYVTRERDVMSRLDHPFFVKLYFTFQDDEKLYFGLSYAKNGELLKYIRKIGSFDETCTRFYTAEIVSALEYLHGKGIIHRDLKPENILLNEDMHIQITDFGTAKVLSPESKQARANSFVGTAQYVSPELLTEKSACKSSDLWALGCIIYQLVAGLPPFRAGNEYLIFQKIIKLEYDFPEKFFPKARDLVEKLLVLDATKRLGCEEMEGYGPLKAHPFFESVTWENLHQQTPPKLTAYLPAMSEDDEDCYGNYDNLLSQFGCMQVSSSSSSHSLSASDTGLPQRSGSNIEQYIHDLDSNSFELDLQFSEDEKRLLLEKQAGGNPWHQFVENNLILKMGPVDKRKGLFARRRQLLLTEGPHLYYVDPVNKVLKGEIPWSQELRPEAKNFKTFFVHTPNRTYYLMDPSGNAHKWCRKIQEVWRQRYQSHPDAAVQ

[2] = target: cAMP-dependent protein kinase catalytic subunit alpha (Homo sapiens) (UniProt P17612); settings: at 0.1 µM
[3] = target: cAMP-dependent protein kinase catalytic subunit alpha (Homo sapiens) (UniProt P17612); settings: at 1 µM
[4] = target: Protein kinase C alpha type (Homo sapiens) (UniProt P17252); settings: at 0.1 µM
[5] = target: Protein kinase C alpha type (Homo sapiens) (UniProt P17252); settings: at 1 µM
[6] = target: Protein kinase C beta type (Homo sapiens) (UniProt P05771); settings: at 0.1 µM
Chain of Protein kinase C beta type (Homo sapiens) (P05771 2-671 limits assumed): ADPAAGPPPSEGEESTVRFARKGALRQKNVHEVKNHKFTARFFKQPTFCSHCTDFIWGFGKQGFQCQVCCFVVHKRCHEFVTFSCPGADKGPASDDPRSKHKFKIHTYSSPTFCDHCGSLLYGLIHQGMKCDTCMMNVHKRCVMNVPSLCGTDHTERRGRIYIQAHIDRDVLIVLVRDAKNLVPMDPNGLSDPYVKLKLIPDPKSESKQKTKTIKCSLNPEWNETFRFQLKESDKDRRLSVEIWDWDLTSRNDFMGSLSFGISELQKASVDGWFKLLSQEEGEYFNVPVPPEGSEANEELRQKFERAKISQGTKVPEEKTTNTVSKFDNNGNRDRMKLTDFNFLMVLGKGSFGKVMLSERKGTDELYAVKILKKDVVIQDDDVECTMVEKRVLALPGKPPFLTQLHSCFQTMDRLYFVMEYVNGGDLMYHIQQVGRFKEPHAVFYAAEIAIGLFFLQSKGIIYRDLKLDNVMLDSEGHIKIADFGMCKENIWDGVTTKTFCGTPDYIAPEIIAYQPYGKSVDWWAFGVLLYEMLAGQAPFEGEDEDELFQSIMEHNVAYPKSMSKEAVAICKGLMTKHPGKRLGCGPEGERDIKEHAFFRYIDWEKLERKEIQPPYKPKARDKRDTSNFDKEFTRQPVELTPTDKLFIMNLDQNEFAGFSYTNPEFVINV

[7] = target: Protein kinase C beta type (Homo sapiens) (UniProt P05771); settings: at 1 µM
[8] = target: Protein kinase C eta type (Homo sapiens) (UniProt P24723); settings: at 0.1 µM
Chain of Protein kinase C eta type (Homo sapiens) (P24723 whole entry): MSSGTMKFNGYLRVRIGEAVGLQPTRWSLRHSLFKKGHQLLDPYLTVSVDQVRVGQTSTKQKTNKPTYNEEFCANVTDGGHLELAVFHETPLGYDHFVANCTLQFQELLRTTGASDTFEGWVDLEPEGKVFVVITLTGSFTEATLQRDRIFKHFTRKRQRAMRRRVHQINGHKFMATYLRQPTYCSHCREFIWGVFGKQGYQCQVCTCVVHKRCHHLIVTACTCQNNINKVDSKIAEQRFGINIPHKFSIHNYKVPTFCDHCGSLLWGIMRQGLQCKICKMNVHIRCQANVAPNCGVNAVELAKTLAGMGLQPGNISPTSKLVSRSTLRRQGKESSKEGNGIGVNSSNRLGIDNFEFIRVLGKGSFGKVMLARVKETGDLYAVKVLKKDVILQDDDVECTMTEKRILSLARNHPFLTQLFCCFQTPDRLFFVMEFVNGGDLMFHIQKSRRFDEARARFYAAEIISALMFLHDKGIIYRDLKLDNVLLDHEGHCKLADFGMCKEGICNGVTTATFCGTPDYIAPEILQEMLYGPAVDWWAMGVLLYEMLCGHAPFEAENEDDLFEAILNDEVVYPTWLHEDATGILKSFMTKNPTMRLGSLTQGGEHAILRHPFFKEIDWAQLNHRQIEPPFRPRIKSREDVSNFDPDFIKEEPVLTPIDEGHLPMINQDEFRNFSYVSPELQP

[9] = target: Protein kinase C eta type (Homo sapiens) (UniProt P24723); settings: at 1 µM
[10] = target: Protein kinase C gamma type (Homo sapiens) (UniProt P05129); settings: at 0.1 µM
[11] = target: Protein kinase C gamma type (Homo sapiens) (UniProt P05129); settings: at 1 µM
[12] = target: T2, Protein kinase C iota type (Homo sapiens) (UniProt P41743); settings: at 0.1 µM
T2 sequence (whole entry): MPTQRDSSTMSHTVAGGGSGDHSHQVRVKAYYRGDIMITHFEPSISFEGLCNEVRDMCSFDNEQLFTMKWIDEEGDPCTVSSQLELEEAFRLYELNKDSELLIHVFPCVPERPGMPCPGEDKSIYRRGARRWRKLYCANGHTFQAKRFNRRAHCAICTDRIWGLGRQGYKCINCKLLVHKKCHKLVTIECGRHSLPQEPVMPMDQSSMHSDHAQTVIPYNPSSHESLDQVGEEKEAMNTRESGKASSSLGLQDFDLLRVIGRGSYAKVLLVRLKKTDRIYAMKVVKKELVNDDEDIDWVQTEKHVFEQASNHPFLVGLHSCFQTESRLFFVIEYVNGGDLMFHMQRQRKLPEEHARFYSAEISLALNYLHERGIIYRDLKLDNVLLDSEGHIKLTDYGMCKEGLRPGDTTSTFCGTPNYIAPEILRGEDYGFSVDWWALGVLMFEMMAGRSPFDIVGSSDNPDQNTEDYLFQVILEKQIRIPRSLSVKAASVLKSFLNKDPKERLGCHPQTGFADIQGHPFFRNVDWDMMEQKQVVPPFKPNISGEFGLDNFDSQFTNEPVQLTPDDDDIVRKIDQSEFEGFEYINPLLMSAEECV

[13] = target: T2, Protein kinase C iota type (Homo sapiens); settings: at 1 µM
[14] = target: Protein kinase C theta type (Homo sapiens) (UniProt Q04759); settings: at 0.1 µM
Chain of Protein kinase C theta type (Homo sapiens) (Q04759 whole entry, looked up): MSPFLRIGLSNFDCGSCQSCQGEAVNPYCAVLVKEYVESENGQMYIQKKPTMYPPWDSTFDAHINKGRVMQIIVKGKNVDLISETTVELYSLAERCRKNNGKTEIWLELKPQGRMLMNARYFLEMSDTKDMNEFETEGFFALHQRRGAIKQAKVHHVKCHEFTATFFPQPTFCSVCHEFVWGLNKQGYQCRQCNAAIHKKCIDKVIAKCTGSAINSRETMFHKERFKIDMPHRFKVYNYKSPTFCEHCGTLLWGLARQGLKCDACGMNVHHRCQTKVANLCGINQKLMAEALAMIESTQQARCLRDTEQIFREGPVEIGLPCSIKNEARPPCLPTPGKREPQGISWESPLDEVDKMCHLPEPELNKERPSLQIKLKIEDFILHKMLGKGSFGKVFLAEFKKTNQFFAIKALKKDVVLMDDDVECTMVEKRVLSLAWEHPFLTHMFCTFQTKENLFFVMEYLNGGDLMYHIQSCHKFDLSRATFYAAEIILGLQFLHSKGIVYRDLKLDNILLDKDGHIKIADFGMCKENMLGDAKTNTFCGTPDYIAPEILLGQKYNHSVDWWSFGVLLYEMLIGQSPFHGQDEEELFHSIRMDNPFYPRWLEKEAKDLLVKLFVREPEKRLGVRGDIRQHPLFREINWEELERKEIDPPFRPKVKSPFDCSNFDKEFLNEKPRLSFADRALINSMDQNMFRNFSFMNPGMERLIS

[15] = target: Protein kinase C theta type (Homo sapiens) (UniProt Q04759); settings: at 1 µM
[16] = target: Protein kinase C beta type (Homo sapiens) (UniProt P05771); settings: at 0.1 µM; remark: listed apart in the source
[17] = target: Protein kinase C beta type (Homo sapiens) (UniProt P05771); settings: at 1 µM; remark: listed apart in the source
[18] = target: T3, Serine/threonine-protein kinase D1 (Homo sapiens) (UniProt Q15139); settings: at 0.1 µM
T3 sequence (whole entry): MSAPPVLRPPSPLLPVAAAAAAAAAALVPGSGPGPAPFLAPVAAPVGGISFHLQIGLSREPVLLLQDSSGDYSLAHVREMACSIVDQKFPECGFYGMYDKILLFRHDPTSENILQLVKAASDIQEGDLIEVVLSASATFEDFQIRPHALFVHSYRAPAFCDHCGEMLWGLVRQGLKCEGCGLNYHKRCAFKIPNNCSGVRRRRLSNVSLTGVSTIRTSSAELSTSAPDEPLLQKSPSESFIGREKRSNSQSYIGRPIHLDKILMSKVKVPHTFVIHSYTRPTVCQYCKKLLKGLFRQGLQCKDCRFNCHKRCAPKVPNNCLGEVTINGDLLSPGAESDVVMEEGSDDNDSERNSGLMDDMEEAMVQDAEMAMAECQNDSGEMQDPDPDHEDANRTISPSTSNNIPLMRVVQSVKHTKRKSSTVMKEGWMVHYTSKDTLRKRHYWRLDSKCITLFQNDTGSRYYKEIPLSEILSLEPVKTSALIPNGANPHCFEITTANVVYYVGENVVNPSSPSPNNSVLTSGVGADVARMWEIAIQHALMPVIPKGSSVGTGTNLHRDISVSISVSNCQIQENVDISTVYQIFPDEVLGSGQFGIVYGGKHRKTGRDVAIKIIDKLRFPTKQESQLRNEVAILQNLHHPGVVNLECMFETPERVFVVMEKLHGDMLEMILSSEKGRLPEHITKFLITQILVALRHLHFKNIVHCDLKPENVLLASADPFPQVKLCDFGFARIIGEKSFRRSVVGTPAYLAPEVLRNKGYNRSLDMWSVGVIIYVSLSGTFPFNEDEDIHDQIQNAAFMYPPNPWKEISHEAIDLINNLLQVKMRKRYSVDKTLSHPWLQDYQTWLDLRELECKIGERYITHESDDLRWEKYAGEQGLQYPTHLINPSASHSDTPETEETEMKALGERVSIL

[19] = target: T3, Serine/threonine-protein kinase D1 (Homo sapiens); settings: at 1 µM
[20] = target: T4, Serine/threonine-protein kinase D2 (Homo sapiens) (UniProt Q9BZL6); settings: at 0.1 µM;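 note: reported percent inhibition values are means, part of the GSK PKIS kinase panel screen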
T4 sequence (whole entry): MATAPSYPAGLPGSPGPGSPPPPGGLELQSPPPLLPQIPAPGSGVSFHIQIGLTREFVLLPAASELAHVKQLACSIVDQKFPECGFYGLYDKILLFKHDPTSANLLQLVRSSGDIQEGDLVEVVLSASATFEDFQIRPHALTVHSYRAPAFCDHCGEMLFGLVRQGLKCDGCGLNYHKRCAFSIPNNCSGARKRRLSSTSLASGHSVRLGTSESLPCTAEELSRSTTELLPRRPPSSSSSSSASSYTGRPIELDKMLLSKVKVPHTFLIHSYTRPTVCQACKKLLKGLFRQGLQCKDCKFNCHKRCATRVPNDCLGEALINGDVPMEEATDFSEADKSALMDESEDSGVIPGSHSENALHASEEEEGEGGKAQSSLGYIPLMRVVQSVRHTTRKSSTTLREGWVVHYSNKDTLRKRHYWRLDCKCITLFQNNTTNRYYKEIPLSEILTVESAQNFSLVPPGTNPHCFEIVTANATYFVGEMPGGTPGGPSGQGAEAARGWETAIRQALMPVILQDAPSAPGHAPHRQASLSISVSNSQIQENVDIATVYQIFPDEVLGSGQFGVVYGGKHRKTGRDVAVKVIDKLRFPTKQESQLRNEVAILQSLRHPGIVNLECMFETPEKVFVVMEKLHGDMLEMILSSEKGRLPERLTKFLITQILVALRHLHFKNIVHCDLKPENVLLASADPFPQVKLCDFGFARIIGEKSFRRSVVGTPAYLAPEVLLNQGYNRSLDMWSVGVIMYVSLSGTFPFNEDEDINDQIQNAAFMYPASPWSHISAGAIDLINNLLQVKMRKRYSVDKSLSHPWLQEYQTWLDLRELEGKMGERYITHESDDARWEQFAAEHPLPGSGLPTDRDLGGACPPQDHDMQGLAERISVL

SMILES	inhibition [1] [%]	inhibition [2] [%]	inhibition [3] [%]	inhibition [4] [%]	inhibition [5] [%]	inhibition [6] [%]	inhibition [7] [%]	inhibition [8] [%]	inhibition [9] [%]	inhibition [10] [%]	inhibition [11] [%]	inhibition [12] [%]	inhibition [13] [%]	inhibition [14] [%]	inhibition [15] [%]	inhibition [16] [%]	inhibition [17] [%]	inhibition [18] [%]	inhibition [19] [%]	inhibition [20] [%]
Cc1ccc(C(=O)NC2CCC2)cc1-c1ccc(C(=O)NCC2CC2)cc1	1.97	1.15	1.14	0.19	-0.23	0.31	1.48	7.1	2.68	0.43	0.94	2.17	2.33	0.68	-0.42	0.24	0.53	2.65	3.61	2.36
O=C(Nc1n[nH]c2nc(-c3ccc(O)cc3)c(Br)cc12)C1CC1	5.57	2.91	5.49	5.38	36.9	6.11	36.5	6.81	12.9	12.7	48.1	5.33	19.2	7.68	33.2	19	57.6	4.47	7.7	6.19
NCc1ccc(-n2c(-c3nonc3N)nc3cnccc32)cc1	2.61	10.4	56.1	4.7	41	29.1	64.5	47.1	88.4	4.15	42.1	4.36	27.5	17.2	59.4	7.63	37.7	8.16	41	8.58
Nc1nccc(-c2c(-c3ccc(F)cc3)ncn2C2CCC(O)CC2)n1 (stereo not given)	0.39	4.16	48.4	0.74	10.2	3.05	20.3	-3.17	-1.04	-3.99	2.37	1.25	0.01	-0.81	0.4	1.56	16.3	0.14	18.5	0.03
CN(C)CCOc1ccc(-c2cc(-c3ccc4c(c3)CCC4=NO)c(-c3ccncc3)o2)cc1	0.51	2.75	21	-0.04	1.32	-1.02	4.4	0.38	-1.11	0.61	0.02	-1.87	-1.84	-1.06	-0.42	-0.72	2.28	-0.39	0.79	0.89
C[C@@H](Oc1cc(-n2cnc3ccc(OC4CCN(C)CC4)cc32)sc1C(N)=O)c1ccccc1Cl	0.63	-1.89	-4.19	-3.4	0.64	0.95	3.55	2.46	4.62	0.71	4.97	1.12	2.89	3.08	9.67	1.56	8.48	0.52	3.79	0.7
Cc1ccc(C(=O)NC(C)C)cc1-c1ccc(C(=O)NCC2CC2)cc1	-3.15	-2.08	-1.32	-0.49	0.46	-0.62	-0.82	-2.29	-3.07	-0.67	-2.88	-0.44	-0.8	-1.25	-1.29	-0.65	-0.9	-3.39	-3.57	-1.97
COc1cc(Nc2ncc3c(C)nc(-c4cccc(Oc5ccccc5)c4)n3n2)cc(OC)c1OC	3.74	0.88	-0.04	0.01	0.77	-0.46	-0.16	4.9	-1.37	0.97	2.12	0.93	1.81	0.31	-0.72	0.53	0.55	1.42	2.93	1.26
CN1CCN(CCCNc2nc3ccc(Oc4ccc(NC(=O)Nc5cc(C(F)(F)F)ccc5F)cc4)cc3[nH]2)CC1	2.91	-1.46	-0.98	-2.39	-1.52	2.13	1.42	1.27	1.68	1.25	2.83	1.14	1.05	-0.2	-0.32	2.09	2.68	-0.88	-1.77	-2.52
CCC(=O)Nc1ccc(C)c(-c2ccc(C(=O)NCC3CC3)cc2)c1	2.1	2.1	1.49	-0.25	0.8	0.07	-0.89	5.65	3.46	0.1	2.13	0.11	0.41	1.23	1.92	0.61	1.48	2.88	2.86	1.86
COc1ccc2ncn(-c3cc(O[C@H](C)c4ccccc4Cl)c(C(N)=O)s3)c2c1	0.22	-1.47	-1	-2.81	-1.38	1.09	2.58	5.09	3.95	0.98	2.27	4.03	3.88	2.43	2.69	1.24	2.97	-0.01	-0.79	-0.02
Cc1nnc(-c2ccc(C)c(-c3ccc(C(=O)NCc4ccc(Cl)cc4)cc3)c2)o1	1.14	-1.01	0.62	-3.05	-1.62	0.85	0.84	6.52	7.5	2.61	3.88	2.2	0.35	1.83	3.97	1.36	3.21	1	0.36	0.28
CCN(CC)Cc1ccc(Nc2nccc(-c3cnn4ncccc34)n2)cc1	0.96	-0.94	4.26	0.47	17.8	0.22	-5.55	5.27	7.25	0.4	7.9	1.27	2.03	2.37	4.84	1	6.38	36.3	65.6	28.1
CCS(=O)(=O)c1ccc(OC)c(Nc2ncc(-c3cccc(-c4ccccc4F)c3)o2)c1	9.34	0.57	1.3	1.13	1.66	0.49	0.3	-1.89	-1.48	0.64	0.81	1.05	3.5	-0.12	2.52	-0.13	1.06	1.19	1.23	1.33
